Data taken from the supplement of paper PMC7366291.
Structures can show the parent of a compound that is named as a salt. ± gives the standard deviation or the standard deviation of the averaged measurements.

Legend:
Details in all cases: 25 µM; exposure: 24-48 hpf
[1] = test system: Danio rerio Tg(wt1b:EGFP) embryo, pronephros; assay: glomerular separation, fold change vs DMSO control; higher = glomeruli further apart (abnormal)
In short: (§1)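 Dechorionated Tg(wt1b:EGFP) zebrafish embryos were kept from 24 to 48 hpf at 28.5°C in HEPES-buffered E3 containing 0.003% PTU, 0.5% DMSO and 25 μM compound. The pronephroi were then imaged from the dorsal side in agarose-filled 96-well plates at 470 nm with 10 z-slices, and 16 reference points were placed by hand on maximum projections in Fiji so that a macro could calculate distances and angles. Values lying more than 2 SD from the mean of a feature were discarded. Every feature is given as a fold change against the mean of DMSO-treated embryos from the same day.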

[2] = test system: Danio rerio Tg(wt1b:EGFP) embryo, pronephros; assay: glomerular width (mean of left and right), fold change vs DMSO control; higher = wider glomerulus
In short: as §1

[3] = test system: Danio rerio Tg(wt1b:EGFP) embryo, pronephros; assay: fraction of imaged embryos annotated as normal kidney; higher = less nephrotoxic; extreme values may be limits of the assay
In short: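 Dechorionated Tg(wt1b:EGFP) zebrafish embryos were exposed in 12-well plates to 25 μM compound in 0.5% DMSO, 5 mM HEPES-buffered E3 with 0.003% PTU, from 24 to 48 hpf at 28.5°C. Tricaine-anaesthetised larvae were oriented dorsally in agarose-filled 96-well plates, and pronephroi were imaged by widefield fluorescence (470 nm, 10 z-slices). Each embryo was manually annotated from maximum projections. The read-out is the fraction of embryos per treatment assigned to the normal-kidney category.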

[4] = test system: Danio rerio Tg(wt1b:EGFP) embryo, pronephros; assay: pronephric angle neck segment to proximal convoluted tubule (mean of left and right), fold change vs DMSO control; higher = larger pronephric angle
In short: as §1

CC(=O)/N=c1/sc(S(N)(=O)=O)nn1C [Methazolamide]
glomerular separation [1]: 0.898 ± 0.5 | glomerular width [2]: 1.14 ± 0.06 | fraction of imaged embryos annotated as normal kidney [3]: 0.636 | pronephric angle neck segment [4]: 1.02 ± 0.014

COc1ccc2[nH]cc(CCNC(C)=O)c2c1 [Melatonin]
glomerular separation [1]: 0.974 ± 0.26 | glomerular width [2]: 0.989 ± 0.026 | fraction of imaged embryos annotated as normal kidney [3]: 0.917 | pronephric angle neck segment [4]: 1.02 ± 0.056

CC[C@H](C)C(=O)O[C@H]1CCC=C2C=C[C@H](C)[C@H](CC[C@@H]3C[C@@H](O)CC(=O)O3)[C@H]21 [Mevastatin]
glomerular separation [1]: 4.87 ± 2.8 | glomerular width [2]: 0.798 ± 0.046 | fraction of imaged embryos annotated as normal kidney [3]: 0 | pronephric angle neck segment [4]: 1.73 ± 0.056

Nc1ncnc2c1ncn2C1OC(COP(=O)(O)O)C(O)C1O (configuration not stated) [Adenosine 5'-monophosphate monohydrate]
glomerular separation [1]: 0.936 ± 0.26 | glomerular width [2]: 1.029 ± 0.0059 | fraction of imaged embryos annotated as normal kidney [3]: 0.917 | pronephric angle neck segment [4]: 0.9657 ± 0.0086

CN(C(=O)CN(CCO)CC(=O)N(C)C(C)(C)Cc1ccccc1)C(C)(C)Cc1ccccc1 [Oxethazaine]
glomerular separation [1]: 0.855 ± 0.18 | glomerular width [2]: 1.1 ± 0.017 | fraction of imaged embryos annotated as normal kidney [3]: 0.727 | pronephric angle neck segment [4]: 0.94 ± 0.059

CCN(CC)C(=O)c1ccc(O)c(OC)c1 [Ethamivan]
glomerular separation [1]: 1.08 ± 0.29 | glomerular width [2]: 1.1 ± 0.019 | fraction of imaged embryos annotated as normal kidney [3]: 0.818 | pronephric angle neck segment [4]: 1.019 ± 0.0025

N#Cc1ccc(C(c2ccc(C#N)cc2)n2cncn2)cc1 [Letrozole]
glomerular separation [1]: 1.1 ± 0.4 | glomerular width [2]: 1.023 ± 0.0059 | fraction of imaged embryos annotated as normal kidney [3]: 0.917 | pronephric angle neck segment [4]: 0.938 ± 0.014

CCN1CCN(C(=O)N[C@@H](C(=O)N[C@@H]2C(=O)N3C(C(=O)O)=C(CSc4nnnn4C)CS[C@H]23)c2ccc(O)cc2)C(=O)C1=O [Cefoperazone dihydrate]
glomerular separation [1]: 1.2 ± 0.23 | glomerular width [2]: 1.01 ± 0.086 | fraction of imaged embryos annotated as normal kidney [3]: 0.909 | pronephric angle neck segment [4]: 1.046 ± 0.0064

CCOC(=O)C1=C(C)NC(C)=C(C(=O)OCC)C1c1ccccc1/C=C/C(=O)OC(C)(C)C [Lacidipine]
glomerular separation [1]: 6.82 ± 2.2 | glomerular width [2]: 0.671 ± 0.0078 | fraction of imaged embryos annotated as normal kidney [3]: 0.167 | pronephric angle neck segment [4]: 1.11 ± 0.073

Nc1nc(=O)[nH]cc1F [Flucytosine]
glomerular separation [1]: 0.784 ± 0.38 | glomerular width [2]: 1.0052 ± 0.0006 | fraction of imaged embryos annotated as normal kidney [3]: 0.75 | pronephric angle neck segment [4]: 1.003 ± 0.0094

Cn1c(=O)c2c(ncn2CC2OCCO2)n(C)c1=O [Doxofylline]
glomerular separation [1]: 1.55 ± 0.87 | glomerular width [2]: 0.971 ± 0.021 | fraction of imaged embryos annotated as normal kidney [3]: 0.917 | pronephric angle neck segment [4]: 1.03 ± 0.03

CC(C)(C)NC[C@H](O)COc1ccccc1C1CCCC1 [Penbutolol sulfate]
glomerular separation [1]: 0.661 ± 0.15 | glomerular width [2]: 0.988 ± 0.02 | fraction of imaged embryos annotated as normal kidney [3]: 0.917 | pronephric angle neck segment [4]: 1.02 ± 0.02

O=C(O)[C@H]1/C(=C/CO)O[C@@H]2CC(=O)N21 [Clavulanate potassium salt]
glomerular separation [1]: 0.835 ± 0.22 | glomerular width [2]: 1.04 ± 0.032 | fraction of imaged embryos annotated as normal kidney [3]: 0.833 | pronephric angle neck segment [4]: 1.001 ± 0.00045

CN(c1nccc(=O)[nH]1)C1CCN(c2nc3ccccc3n2Cc2ccc(F)cc2)CC1 [Mizolastine]
glomerular separation [1]: 1.05 ± 0.25 | glomerular width [2]: 1.1 ± 0.017 | fraction of imaged embryos annotated as normal kidney [3]: 0.917 | pronephric angle neck segment [4]: 0.937 ± 0.015

CCc1nn(CCCN2CCN(c3cccc(Cl)c3)CC2)c(=O)n1CCOc1ccccc1 [Nefazodone hydrochloride]
glomerular separation [1]: 0.987 ± 0.43 | glomerular width [2]: 1.05 ± 0.061 | fraction of imaged embryos annotated as normal kidney [3]: 0.727 | pronephric angle neck segment [4]: 0.989 ± 0.012

NS(=O)(=O)c1cc2c(cc1Cl)N=CNS2(=O)=O [Chlorothiazide]
glomerular separation [1]: 0.855 ± 0.11 | glomerular width [2]: 1.07 ± 0.043 | fraction of imaged embryos annotated as normal kidney [3]: 0.75 | pronephric angle neck segment [4]: 0.99 ± 0.057

O=C1NCCN1CCN1CCC(c2cn(-c3ccc(F)cc3)c3ccc(Cl)cc23)CC1 [Sertindole]
glomerular separation [1]: 1.45 ± 0.59 | glomerular width [2]: 1.08 ± 0.022 | fraction of imaged embryos annotated as normal kidney [3]: 0.833 | pronephric angle neck segment [4]: 0.949 ± 0.071

COc1cc(Cc2cnc(N)nc2N)cc(OC)c1OC [Trimethoprim]
glomerular separation [1]: 1.48 ± 0.76 | glomerular width [2]: 0.986 ± 0.013 | fraction of imaged embryos annotated as normal kidney [3]: 0.727 | pronephric angle neck segment [4]: 1.05 ± 0.063

CC(C)(C)NC(=O)[C@@H]1C[C@@H]2CCCC[C@@H]2CN1C[C@@H](O)[C@H](Cc1ccccc1)NC(=O)[C@H](CC(N)=O)NC(=O)c1ccc2ccccc2n1 [Saquinavir mesylate]
glomerular separation [1]: 1.08 ± 0.35 | glomerular width [2]: 1.04 ± 0.085 | fraction of imaged embryos annotated as normal kidney [3]: 0.909 | pronephric angle neck segment [4]: 0.977 ± 0.016

COC(=O)N/N=C/c1c[n+]([O-])c2ccccc2[n+]1[O-] [Carbadox]
glomerular separation [1]: 1.17 ± 0.61 | glomerular width [2]: 0.931 ± 0.063 | fraction of imaged embryos annotated as normal kidney [3]: 0.833 | pronephric angle neck segment [4]: 1.13 ± 0.11

CCN[C@H]1CN(CCCOC)S(=O)(=O)c2sc(S(N)(=O)=O)cc21 [Brinzolamide]
glomerular separation [1]: 1.47 ± 0.71 | glomerular width [2]: 1.053 ± 0.0011 | fraction of imaged embryos annotated as normal kidney [3]: 0.5 | pronephric angle neck segment [4]: 1.1 ± 0.069

COc1ccc(C(=O)NCc2ccc(OCCN(C)C)cc2)cc1OC [Itopride]
glomerular separation [1]: 1.05 ± 0.44 | glomerular width [2]: 0.962 ± 0.017 | fraction of imaged embryos annotated as normal kidney [3]: 0.8 | pronephric angle neck segment [4]: 1.06 ± 0.055

CN[C@@H]1[C@@H](O)[C@@H](O[C@@H]2[C@@H](O)[C@H](O[C@H]3OC(CN)=CC[C@H]3N)[C@@H](N)C[C@H]2N)OC[C@]1(C)O [Sisomicin sulfate]
glomerular separation [1]: 1.23 ± 0.84 | glomerular width [2]: 1.02 ± 0.043 | fraction of imaged embryos annotated as normal kidney [3]: 0.833 | pronephric angle neck segment [4]: 1.11 ± 0.029

NNC(=O)c1ccncc1 [Isoniazid]
glomerular separation [1]: 0.891 ± 0.099 | glomerular width [2]: 1.09 ± 0.032 | fraction of imaged embryos annotated as normal kidney [3]: 1 | pronephric angle neck segment [4]: 0.978 ± 0.02

COCCCC/C(=N\OCCN)c1ccc(C(F)(F)F)cc1 [Fluvoxamine maleate]
glomerular separation [1]: 1.05 ± 0.39 | glomerular width [2]: 0.91 ± 0.015 | fraction of imaged embryos annotated as normal kidney [3]: 1 | pronephric angle neck segment [4]: 0.996 ± 0.018

CN[C@@H]1[C@H](O[C@H]2[C@H](O[C@H]3[C@H](O)[C@@H](O)[C@H](NC(=N)N)[C@@H](O)[C@@H]3NC(=N)N)O[C@@H](C)[C@]2(O)CO)O[C@@H](CO)[C@H](O)[C@H]1O [Dihydrostreptomycin sulfate]
glomerular separation [1]: 0.844 ± 0.18 | glomerular width [2]: 1.0469 ± 0.00096 | fraction of imaged embryos annotated as normal kidney [3]: 0.667 | pronephric angle neck segment [4]: 0.975 ± 0.048

CCN(Cc1ccncc1)C(=O)C(CO)c1ccccc1 (configuration not stated) [Tropicamide]
glomerular separation [1]: 0.966 ± 0.68 | glomerular width [2]: 1.08 ± 0.027 | fraction of imaged embryos annotated as normal kidney [3]: 0.75 | pronephric angle neck segment [4]: 0.987 ± 0.052

CC[C@]12CCCN3CCc4c(n(c5ccccc45)C(=O)C1)[C@@H]32 [Eburnamonine (-)]
glomerular separation [1]: 1.19 ± 0.41 | glomerular width [2]: 0.922 ± 0.059 | fraction of imaged embryos annotated as normal kidney [3]: 1 | pronephric angle neck segment [4]: 1.03 ± 0.017
